Experimental data as given in PubChem BioAssay (NCATS).
For some assays here: Potency and affinity values are given separately. Activity calls are given as the source filed them. Where a call stands in place of a potency, no number is given. How the calls were made is not given here.

Legend:
[1] = Ebola virus entry assay, green fluorescence channel
[2] = Ebola virus entry assay, ratio channel
[3] = Ebola virus entry assay, green channel fluorescence
[4] = qHTS profiling of the MIPE4 collection as inhibitors of Plasmodium falciparum (DD2) proliferation (AID 743345); details: P. falciparum Dd2 in erythrocytes, SYBR Green DNA, 72 h; at 28.5 µM (top of the series) unless noted
In short: (§1)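 Parasite DNA was quantified by SYBR Green I fluorescence (ex 485, em 535 nm) after overnight lysis in saponin/Triton buffer at room temperature. Cultures at 0.3% parasitemia and 2.5% hematocrit were first exposed to compound for 72 h at 37 C; signals were normalised to artemisinin (0.29 uM) and vehicle wells.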

[5] = qHTS profiling of the MIPE4 collection as inhibitors of Plasmodium falciparum (HB3) proliferation (AID 743347); details: P. falciparum HB3 in erythrocytes, SYBR Green DNA, 72 h; at 28.5 µM (top of the series) unless noted
In short: as §1

In the case of Nc1ccc(S(=O)(=O)NCc2ccccc2)cc1, the efficacy [1] is reported as 27.6% (inactive), the outcome [2] is reported as “inactive” and the outcome [3] is reported as “inactive”.
With O=c1[nH]c(=O)n([C@H]2CCCO2)cc1F the efficacy [1] was -34.9% (inactive), the outcome [2] was “inactive” and the outcome [3] was “inactive”.
In the case of Cc1ccnc(NS(=O)(=O)c2ccc(N)cc2)n1, the efficacy [1] is reported as -24.3% (inactive), the outcome [2] is reported as “inactive” and the outcome [3] is reported as “inactive”.
In the case of Cc1c(I)c(=O)n(-c2ccccc2)n1C, the efficacy [1] is reported as -23.5% (inactive), the outcome [2] is reported as “inactive” and the outcome [3] is reported as “inactive”.
For NC(=O)N[C@@H](CCC(=O)O)C(=O)O, the efficacy [1] was -11.5% (inactive), the outcome [2] was “inactive” and the outcome [3] was “inactive”.
With FC1(F)C(F)(F)C(F)(F)C2(F)C(F)(F)C(F)(F)C(F)(F)C(F)(F)C2(F)C1(F)F (stereo unspecified) the efficacy [1] was -14% (inactive), the outcome [2] was “inactive” and the outcome [3] was “inactive”.
With Nc1nc(-c2ccccc2)c(Br)c(=O)[nH]1 the efficacy [1] was -17% (inactive), the outcome [2] was “inactive” and the outcome [3] was “inactive”.
For O=C1NCC2(CCN(CCc3ccccc3)CC2)O1, the efficacy [1] was 10.9% (inactive), the outcome [2] was “inactive” and the outcome [3] was “inactive”.
For Clc1ccc(C(c2ccc(Cl)cc2)C(Cl)(Cl)Cl)cc1, the efficacy [1] was 25.5% (inactive), the outcome [2] was “inactive” and the outcome [3] was “inactive”.
With CC(NN)c1ccccc1 (stereo unspecified) the efficacy [1] was -30% (inactive), the outcome [2] was “inactive” and the outcome [3] was “inactive”.
With COc1nccnc1NS(=O)(=O)c1ccc(N)cc1 the efficacy [1] was -13.7% (inactive), the outcome [2] was “inactive” and the outcome [3] was “inactive”.
For Cc1ccc(C(=O)c2ccc(CC(=O)O)n2C)cc1, the efficacy [1] was 11.5% (inactive), the outcome [2] was “inactive” and the outcome [3] was “inactive”.
For CCCCCCCCCCCCSCCOCCO, the efficacy [1] was -41.3% (inactive), the outcome [2] was “inactive” and the outcome [3] was “inactive”.
For Cc1c(F)c(N2CCNC(C)C2)cc2c1c(=O)c(C(=O)O)cn2C1CC1 (stereo unspecified), the efficacy [1] was -15% (inactive), the outcome [2] was “inactive” and the outcome [3] was “inactive”.
With CC1CCc2c(N3CCC(O)CC3)c(F)cc3c(=O)c(C(=O)O)cn1c23 (stereo unspecified) the efficacy [1] was -9.77% (inactive), the outcome [2] was “inactive” and the outcome [3] was “inactive”.
With OC1(c2ccccc2)CCNCC1 the efficacy [1] was 9.98% (inactive), the outcome [2] was “inactive” and the outcome [3] was “inactive”.
For Cc1c(NC(C)C)c(=O)n(-c2ccccc2)n1C, the efficacy [1] was -14.1% (inactive), the outcome [2] was “inactive” and the outcome [3] was “inactive”.
In the case of CCN(Cc1ccncc1)C(=O)C(CO)c1ccccc1 (stereo unspecified), the efficacy [1] is reported as -24.3% (inactive), the outcome [2] is reported as “inactive” and the outcome [3] is reported as “inactive”.
In the case of CC(=O)[C@H]1CC[C@H]2[C@@H]3C=CC4=CC(=O)CC[C@@]4(C)[C@@H]3CC[C@]12C, the efficacy [1] is reported as 16% (inactive), the outcome [2] is reported as “inactive” and the outcome [3] is reported as “inactive”.
In the case of CCN(CC)CCc1c[nH]c2ccccc12, the efficacy [1] is reported as 21.6% (inactive), the outcome [2] is reported as “inactive” and the outcome [3] is reported as “inactive”.
With NS(=O)(=O)c1cc2c(cc1Cl)NC(CC1CCCC1)NS2(=O)=O (stereo unspecified) the efficacy [1] was 19% (inactive), the outcome [2] was “inactive” and the outcome [3] was “inactive”.
In the case of CC(C)CCOC(=O)c1ccc(N(C)C)cc1, the efficacy [1] is reported as -19.6% (inactive), the outcome [2] is reported as “inactive” and the outcome [3] is reported as “inactive”.
In the case of CC(N)CCCC(C)(C)O (stereo unspecified), the efficacy [1] is reported as -22.7% (inactive), the outcome [2] is reported as “inactive” and the outcome [3] is reported as “inactive”.
For COCCOCC(OC)OC, the efficacy [1] was 16.2% (inactive), the outcome [2] was “inactive” and the outcome [3] was “inactive”.
In the case of CCCCCCCCCCC[C@@H](C[C@@H]1OC(=O)[C@H]1CCCCCC)OC(=O)[C@H](CC(C)C)NC=O, the efficacy [1] is reported as -27.6% (inactive), the outcome [2] is reported as “inactive” and the outcome [3] is reported as “inactive”.
In the case of COc1cc2c(cc1OC)CN(C(=O)[C@H](C)N[C@@H](CCc1ccccc1)C(=O)O)[C@H](C(=O)O)C2, the efficacy [1] is reported as -27.9% (inactive), the outcome [2] is reported as “inactive” and the outcome [3] is reported as “inactive”.
With C[C@H]1O[C@@H](n2cc(F)c(=O)[nH]c2=O)[C@H](O)[C@@H]1O the efficacy [1] was -18.2% (inactive), the outcome [2] was “inactive” and the outcome [3] was “inactive”.
With Cc1ncc([N+](=O)[O-])n1CC(O)CCl (stereo unspecified) the efficacy [1] was -16.3% (inactive), the outcome [2] was “inactive” and the outcome [3] was “inactive”.
In the case of Nc1ccc([N+](=O)[O-])c(C(F)(F)F)c1, the efficacy [1] is reported as -37.2% (inactive), the outcome [2] is reported as “inactive” and the outcome [3] is reported as “inactive”.
In the case of CN(C)CCOC(=O)COc1ccc(Cl)cc1, the efficacy [1] is reported as 14.4% (inactive), the outcome [2] is reported as “inactive” and the outcome [3] is reported as “inactive”.
For Cc1ccc(C(C)C)c(O)c1, the efficacy [1] was -16.9% (inactive), the outcome [2] was “inactive” and the outcome [3] was “inactive”.
In the case of NCCS(=O)(=O)O, the efficacy [1] is reported as 39.2% (inactive), the outcome [2] is reported as “inactive” and the outcome [3] is reported as “inactive”.
In the case of COP(=S)(OC)Oc1ccc(S(=O)(=O)N(C)C)cc1, the efficacy [1] is reported as -33.6% (inactive), the outcome [2] is reported as “inactive” and the outcome [3] is reported as “inactive”.
In the case of Nc1ccc([As](=O)(O)O)cc1, the efficacy [1] is reported as -24.9% (inactive), the outcome [2] is reported as “inactive” and the outcome [3] is reported as “inactive”.
In the case of CCOC(=O)c1cnc2c(cnn2CC)c1NN=C(C)C, the efficacy [1] is reported as -8.64% (inactive), the outcome [2] is reported as “inactive” and the outcome [3] is reported as “inactive”.
With Cc1nc(-c2ccc(Cl)cc2)oc1COC(C)(C)C(=O)O the efficacy [1] was -18.2% (inactive), the outcome [2] was “inactive” and the outcome [3] was “inactive”.
Compound CCC1(c2ccc(N)cc2)CCC(=O)NC1=O (stereo unspecified) has a parasite growth remaining, % of DMSO control (lower = more inhibition) [4] of 103% and a growth, % of control [5] of 101%.
Compound C[C@]12CC[C@H]3[C@@H](CC[C@@]45O[C@H]4C(O)=C(C#N)C[C@]35C)[C@H]1CC[C@H]2O has a parasite growth remaining, % of DMSO control (lower = more inhibition) [4] of 70.8% and a growth, % of control [5] of 90.1%.
For O=c1[nH]oc2c1CCNC2, the efficacy [1] was 22.4% (inactive) and the outcome [3] was “inactive”.
In the case of CC(C)(Sc1cc(C(C)(C)C)c(O)c(C(C)(C)C)c1)Sc1cc(C(C)(C)C)c(O)c(C(C)(C)C)c1, the efficacy [1] is reported as -17.7% (inactive) and the outcome [3] is reported as “inactive”.
